Several values for one entry are separate records, joined by “and”; a condition that tells them apart may be missing. Equal entries are not always repeated. Values without a mark were called inactive. Inconclusive results are not listed. Activity calls are given as the source filed them. Unless noted, calls follow the shape of the dose curve; as a rule, active = well fitted curve in the direction sought with a large enough effect; inconclusive = small, poorly fitted or top-dose-only effect, or another doubt; inactive = no such curve, though single readings can be large; an effect the other way counts as inactive or inconclusive.

Six compounds from PubChem BioAssay (NCATS) can be followed below.

Assay [1] in a line: AP1 Signaling Pathway (AID 357; active = well fitted curve in either direction with a large enough effect, not every such curve was filed as active; also: % is scaled to controls: 0 for no effect and ±100 for the full control effect). The note with it: ME-180 AP-1-bla reporter, EGF-induced, beta-lactamase ratio, 5 h; at 38 µM (top of the series). Put shortly: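 AP-1-bla ME-180 cells, Opti-MEM + 0.5% dialyzed FBS, plated overnight 37 °C. Cpd titration + EC50 EGF, 5 h 37 °C. CCF4 2.5 h RT; ex 405, em 460/530 ratio → %activity, AC50.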
The target in assay [2] is Cytochrome P450 1A2 (Homo sapiens) (UniProt P05177). The assay is described as follows: p450-cyp1a2 (AID 410; calls by dose curve; also: potency is read from the fitted curve at half-maximal effect;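 as to activity change, negative = inhibition: -100% = full effect of reference inhibitor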). Put shortly: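 Luminescent readout of luciferin formed from Luciferin-ME by human CYP1A2; data normalized against complete inhibition by 57 uM furafylline. Enzyme 20nM, substrate 100uM at Km, 100mM KPO4 buffer, 60 min reaction at room temperature.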
Cytochrome P450 1A2 (Homo sapiens), sequence (P05177 whole entry, looked up): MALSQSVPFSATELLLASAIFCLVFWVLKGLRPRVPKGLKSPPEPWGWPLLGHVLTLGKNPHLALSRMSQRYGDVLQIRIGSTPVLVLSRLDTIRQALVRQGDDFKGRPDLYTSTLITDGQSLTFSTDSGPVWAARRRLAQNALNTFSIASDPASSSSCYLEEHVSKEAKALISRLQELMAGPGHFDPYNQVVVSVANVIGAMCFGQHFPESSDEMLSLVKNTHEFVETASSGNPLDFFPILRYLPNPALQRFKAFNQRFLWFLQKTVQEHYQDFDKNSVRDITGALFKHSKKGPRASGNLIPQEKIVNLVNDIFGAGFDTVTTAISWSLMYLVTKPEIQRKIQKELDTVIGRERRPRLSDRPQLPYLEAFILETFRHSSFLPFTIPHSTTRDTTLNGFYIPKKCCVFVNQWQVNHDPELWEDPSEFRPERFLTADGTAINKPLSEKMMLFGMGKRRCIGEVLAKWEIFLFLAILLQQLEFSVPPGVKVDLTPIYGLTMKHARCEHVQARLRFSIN
Assay [3] in a line: NFAT Signaling Pathway (AID 444; active = well fitted curve in either direction with a large enough effect, not every such curve was filed as active;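 also: carbachol stimulus at about its EC50 of 1 µM final; % is scaled to controls: 0 for no effect and ±100 for the full control effect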). The following applies: Jurkat NFAT-bla M1, carbachol, beta-lactamase ratio, 5 h; at 38 µM (top of the series). The essentials:
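Read-out: CCF4 FRET ratio (460 nm/530 nm) after 1 h RT dye loading, used for %activity and AC50 from titration series. Cells: Jurkat NFAT-β-lactamase/M1 line, treated with compound plus 1 uM carbachol for 5 h, 37 °C.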

Assay [4] can be described thus: Stat Signaling Pathway (AID 446; active = well fitted curve in either direction with a large enough effect, not every such curve was filed as active;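 also: ME-180 cervical cancer cells given 40 pM IL-6 alongside compound; SIE-controlled beta-lactamase reporter measured as 460/530 nm FRET emission ratio; % is scaled to controls: 0 for no effect and ±100 for the full control effect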). The note with it: ME-180 SIE beta-lactamase reporter, IL-6 stimulated, 5 h; at 38 µM (top of the series). The essentials: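 Screening format detects activators and inhibitors alike: ME-180 SIE-bla cells stimulated at 40 pM IL-6 for 5 hrs with compound, then dual-emission beta-lactamase read at 405 nm excitation.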
Assay [5] has as its target Glucocorticoid receptor (Homo sapiens) (UniProt P04150). The assay is described as follows: GR-GFP Redistribution (AID 450;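 active = compounds whose dose series gives a full or clear partial fitted curve of increased nuclear translocation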; also: potency is read from the fitted curve at half-maximal effect). The note with it: U2OS GR-GFP nuclear translocation, laser cytometry, 2 h.
Assay [6] has the same target. In words: GR-EFC Redistribution (AID 451; calls by dose curve; also: potency is read from the fitted curve at half-maximal effect). The note with it: CHO-K1 GR-EFC translocation, beta-gal luminescence, 2 h. Put shortly: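 Translocation of GR-ED fusion to nuclear EA restores b-gal, read by luminescence after 1 h room-temperature detection. Engineered CHO-K1 biosensor cells, 1,000/well, exposed 2 h at 37 C to titrations up to 46 uM final.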
For assay [7], the target named is Mitogen-activated protein kinase 10 (Mus musculus) (UniProt Q61831). In words: JNK3 AlphaScreen Assay (AID 530; active = well fitted curve in either direction with a large enough effect, not every such curve was filed as active;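 also: kinase came from lysate of stimulated human HepG2 cells; signal reports phosphorylation of biotinylated GST-cJun 1-79 at Ser73 with 10 µM ATP; % is scaled to controls: 0 for no effect and ±100 for the full control effect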). Put shortly:
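Compound titrations were preincubated 15 minutes at room temperature with substrate, antibody and pre-activated JNK3-containing HepG2 lysate. Reactions were started with 10 uM ATP and stopped with EDTA-containing bead buffer for AlphaScreen detection.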

The target of assay [8] is Cytochrome P450 3A4 (Homo sapiens) (UniProt P08684). In words: qHTS Assay for Activators of Cytochrome P450 3A4 (AID 885). Also: nearly all actives have a fitted effect of over 65% in size. Put shortly:
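Steps: enzyme/substrate mix dispensed; compound added, 10 min RT; NADPH regeneration solution added, 60 min RT; luciferin detection buffer stops reaction; 20 min later luminescence measured.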

Assay [9] concerns the target Cytochrome P450 2D6 (Homo sapiens) (UniProt P10635). In words: qHTS Assay for Inhibitors and Substrates of Cytochrome P450 2D6 (AID 891). Also: nearly all actives have a fitted effect of over 60% in size. Also: potency is read from the fitted curve at half-maximal effect. Put shortly: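 Human CYP2D6 (5 nM) with 30 uM Luciferin-ME EGE (at Km) in 100 mM KPO4, compound preincubated 10 min, then NADPH regeneration system for 60 min at room temperature. Luciferin read by luminescence; normalized to 1.43 uM quinidine.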

In assay [10] the target is Cytochrome P450 2C19 (Homo sapiens) (UniProt P33261). In words: qHTS Assay for Inhibitors and Substrates of Cytochrome P450 2C19 (AID 899). Also: nearly all actives have a fitted effect of over 60% in size. Also: potency is read from the fitted curve at half-maximal effect. The essentials:
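Reactions contain 5nM enzyme, 10uM Luciferin-H EGE (KM) and 50mM KPO4; compound preincubates 10 min at 37C, NADPH regeneration starts turnover for 60 min. Luminescence after detection reagent gives activity.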

The target in assay [11] is Pyruvate kinase (Leishmania mexicana) (UniProt Q27686). In words: qHTS Validation Assay for Inhibitors of Leishmania Mexicana Pyruvate Kinase (AID 945). Also: potency is read from the fitted curve at half-maximal effect.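 As to activity change, negative = inhibition: 0% = DMSO only neutral control wells.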 Put shortly:
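qHTS eight-point titrations against 0.2 nM LmPYK (E451W) in imidazole buffer pH 7.2 with 0.5 mM PEP, 0.1 mM ADP; 1 h, room temperature. Readout: PKLight luminescence, normalized to neutral DMSO wells.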

For assay [12], the target named is Pyruvate kinase PKM (Homo sapiens) (UniProt P14618). The assay is described as follows: qHTS Assay for Activators of Human Muscle Pyruvate Kinase (AID 954; active = well fitted curve in the direction sought with a large enough effect, not every such curve was filed as active;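 also: 0% = uninhibited enzyme and -100% = no enzyme or full thiadiazolimine inhibition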). Put shortly: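 Reaction: 0.1 nM purified PKM2 with 0.5 mM phosphoenolpyruvate and 0.1 mM ADP, room temperature, 1 h. Readout: luciferase-based ATP luminescence after stop reagent. Activators judged against a 0.3 nM enzyme column.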
Pyruvate kinase PKM (Homo sapiens), sequence (P14618 whole entry, looked up): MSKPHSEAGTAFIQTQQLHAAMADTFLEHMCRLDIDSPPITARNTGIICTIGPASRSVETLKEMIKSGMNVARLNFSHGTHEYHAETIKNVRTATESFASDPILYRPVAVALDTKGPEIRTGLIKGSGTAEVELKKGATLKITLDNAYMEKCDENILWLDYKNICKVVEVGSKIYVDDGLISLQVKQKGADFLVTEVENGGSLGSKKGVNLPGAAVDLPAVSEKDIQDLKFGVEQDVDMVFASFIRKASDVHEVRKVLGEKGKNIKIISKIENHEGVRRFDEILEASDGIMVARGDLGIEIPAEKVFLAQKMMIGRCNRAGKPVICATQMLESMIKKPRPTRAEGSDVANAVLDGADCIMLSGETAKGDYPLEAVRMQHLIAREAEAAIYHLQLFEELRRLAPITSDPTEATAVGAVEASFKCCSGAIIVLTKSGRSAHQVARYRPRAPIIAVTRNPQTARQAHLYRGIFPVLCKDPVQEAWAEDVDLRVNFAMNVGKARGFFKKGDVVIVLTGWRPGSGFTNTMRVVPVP

The target of assay [13] is alpha-glucosidase (Oryza sativa, rice) (UniProt Q653V4). The assay is described as follows: Counterscreen for Glucocerebrosidase Inhibitors: qHTS Assay for Rice alpha-Glucosidase at pH 5.0 (AID 997).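 Also: 0% = full activity with enzyme and -100% = basal without enzyme.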 The essentials: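 Rice alpha-glucosidase (4 nM final) with 400 uM 4-methylumbelliferyl-alpha-D-glucopyranoside in citrate buffer pH 5.0, 20 min at room temperature, stopped at pH 10; fluorescence 365/440 nm, compounds 0.7 nM–77 uM, AC50 from Hill fits.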

For assay [14], the system named is Zika virus NS2B-NS3 protease. In words: Primary screen GU AMC qHTS for Zika virus inhibitors (AID 1347154).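 Also: 0% = no-inhibitor control and -100% = no-enzyme control; nearly all actives have a fitted effect of over 70% in size.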 Put shortly:
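Fluorogenic AMC-substrate cleavage by noncovalent NS2B-NS3 protease complex (25 nM, pH 8.0 Tris buffer with Tween 20) followed for 15 minutes at room temperature (~20% conversion). Percent inhibition from ex340/em450 signal change, fitted by 4-parameter Hill equation.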

A short description of assay [15]: Primary qHTS for small molecule stabilizers of the endoplasmic reticulum resident proteome: Secreted ER Calcium Modulated Protein (SERCaMP) assay (AID 1508630). Also: % is scaled to controls: 0 for no effect and ±100 for the full control effect. The essentials: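 GLuc-SERCaMP-expressing SH-SY5Y cells, pretreated 16 h with compound, are challenged with thapsigargin to empty ER calcium stores; after 4 h, coelenterazine is added directly to the medium and luminescence is imaged.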

Assay [16] concerns the target 3',5'-cyclic-AMP phosphodiesterase 4B (Homo sapiens) (UniProt Q07343). In words: qHTS Assay for Inhibitors of PDE-IV (AID 607; active = well fitted activation curve with a large enough effect in the main read-out, with a control signal flat, not every such curve was filed as active; also: % of control where 0% means no effect). Put shortly: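 The readout is membrane depolarisation from a cAMP-sensing CNG channel, detected with a potential dye at ex 535/em 590. Cells were HEK293-derived (endogenous PDE-IV) at 1000 cells/well, titrated up to 22.9 uM final.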
In assay [17] the target is Cytochrome P450 3A4 (Homo sapiens) (UniProt P08684). The assay is described as follows: qHTS Assay for Inhibitors and Substrates of Cytochrome P450 3A4 (AID 884). Also: nearly all actives have a fitted effect of over 50% in size. Also: potency is read from the fitted curve at half-maximal effect. The essentials: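 20 nM human CYP3A4 with 25 uM Luciferin-PPXE (at KM) in 200 mM KPO4, preincubated 10 min with compound; NADPH regeneration started a 60 min RT reaction. Luciferin detected by luminescence, normalized to 57 uM ketoconazole as full inhibition.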
Cytochrome P450 3A4 (Homo sapiens), sequence (P08684 whole entry, looked up): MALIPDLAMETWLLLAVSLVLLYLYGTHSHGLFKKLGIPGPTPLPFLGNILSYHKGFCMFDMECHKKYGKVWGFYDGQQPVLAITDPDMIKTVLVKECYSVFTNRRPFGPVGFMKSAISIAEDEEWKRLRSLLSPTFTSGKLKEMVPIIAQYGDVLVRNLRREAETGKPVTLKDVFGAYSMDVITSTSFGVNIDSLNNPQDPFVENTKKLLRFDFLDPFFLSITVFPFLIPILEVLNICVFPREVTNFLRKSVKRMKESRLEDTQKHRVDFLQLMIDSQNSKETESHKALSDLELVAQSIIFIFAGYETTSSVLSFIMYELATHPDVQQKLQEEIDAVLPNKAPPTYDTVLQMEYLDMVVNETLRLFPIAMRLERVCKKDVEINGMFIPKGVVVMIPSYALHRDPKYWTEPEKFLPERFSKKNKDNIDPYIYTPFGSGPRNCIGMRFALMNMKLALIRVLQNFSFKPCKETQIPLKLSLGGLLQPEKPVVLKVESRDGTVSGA

Assay [18] has as its target DNA dC->dU-editing enzyme APOBEC-3G (Homo sapiens) (UniProt Q9HC16). In words: qHTS for inhibitors of Vif-A3G interactions: Validation (AID 588379). Also: potency is read from the fitted curve at half-maximal effect. As to activity change, negative = inhibition: 0% is about no effect. Put shortly: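 HeLa cells stably expressing Vif and A3G-eYFP, 700 cells/well, incubated overnight at 37 deg C, then exposed to compound overnight at 37 deg C. Inhibition of Vif-mediated degradation read as increased yellow fluorescence (Ex 488/Em 500-530) by laser-scanning cytometry.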

The target in assay [19] is Ubiquitin carboxyl-terminal hydrolase 1 (Homo sapiens) (UniProt O94782). The assay is described as follows: Inhibitors of USP1/UAF1: Pilot qHTS (AID 504865).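 Also: rhodamine fluorescence freed from ubiquitin-rhodamine substrate followed over time; top concentration of the series differs between compounds; % is scaled to controls: 0 for no effect and ±100 for the full control effect; nearly all actives have a fitted effect of over 35% in size.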 The essentials: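 Deubiquitinase activity followed as kinetic rhodamine fluorescence release from 150 nM Ub-Rho. 1 nM USP1/UAF1 with compound, after 15 min room-temperature preincubation, in HEPES pH 7.8 buffer containing TCEP, EDTA, BSA and Tween-20.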
Ubiquitin carboxyl-terminal hydrolase 1 (Homo sapiens), sequence (O94782 whole entry, looked up): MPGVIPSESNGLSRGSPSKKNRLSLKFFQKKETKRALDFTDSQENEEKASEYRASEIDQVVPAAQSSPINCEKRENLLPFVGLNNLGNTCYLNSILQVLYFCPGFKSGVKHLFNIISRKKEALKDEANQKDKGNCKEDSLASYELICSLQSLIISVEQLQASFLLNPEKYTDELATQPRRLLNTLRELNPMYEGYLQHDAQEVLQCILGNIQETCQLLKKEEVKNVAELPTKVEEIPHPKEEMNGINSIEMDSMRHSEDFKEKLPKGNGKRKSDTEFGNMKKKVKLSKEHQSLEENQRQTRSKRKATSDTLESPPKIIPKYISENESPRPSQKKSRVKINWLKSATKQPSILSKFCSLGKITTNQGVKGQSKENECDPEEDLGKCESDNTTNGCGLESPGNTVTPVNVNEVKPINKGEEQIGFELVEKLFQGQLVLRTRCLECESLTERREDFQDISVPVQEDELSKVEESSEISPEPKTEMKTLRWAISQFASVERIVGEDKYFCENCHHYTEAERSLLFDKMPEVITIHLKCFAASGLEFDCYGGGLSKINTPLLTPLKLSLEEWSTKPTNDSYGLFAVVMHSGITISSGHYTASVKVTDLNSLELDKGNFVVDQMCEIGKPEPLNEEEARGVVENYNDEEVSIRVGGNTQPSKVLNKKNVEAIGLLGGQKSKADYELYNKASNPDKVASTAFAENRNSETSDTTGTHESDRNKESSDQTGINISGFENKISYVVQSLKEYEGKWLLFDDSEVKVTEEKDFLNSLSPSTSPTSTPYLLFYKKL

DNA dC->dU-editing enzyme APOBEC-3G (Homo sapiens), sequence (Q9HC16 whole entry, looked up): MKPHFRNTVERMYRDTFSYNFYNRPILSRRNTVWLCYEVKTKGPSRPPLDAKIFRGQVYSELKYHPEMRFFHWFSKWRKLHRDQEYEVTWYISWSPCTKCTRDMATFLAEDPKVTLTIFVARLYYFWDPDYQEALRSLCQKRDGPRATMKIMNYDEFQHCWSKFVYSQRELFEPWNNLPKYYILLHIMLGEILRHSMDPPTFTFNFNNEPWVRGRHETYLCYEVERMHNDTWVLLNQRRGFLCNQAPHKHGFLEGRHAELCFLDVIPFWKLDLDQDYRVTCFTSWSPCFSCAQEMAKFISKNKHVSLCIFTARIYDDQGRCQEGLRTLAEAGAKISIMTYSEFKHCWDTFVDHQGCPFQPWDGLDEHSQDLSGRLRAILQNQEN
Glucocorticoid receptor (Homo sapiens), sequence (P04150 whole entry, looked up, the tested form may be a part): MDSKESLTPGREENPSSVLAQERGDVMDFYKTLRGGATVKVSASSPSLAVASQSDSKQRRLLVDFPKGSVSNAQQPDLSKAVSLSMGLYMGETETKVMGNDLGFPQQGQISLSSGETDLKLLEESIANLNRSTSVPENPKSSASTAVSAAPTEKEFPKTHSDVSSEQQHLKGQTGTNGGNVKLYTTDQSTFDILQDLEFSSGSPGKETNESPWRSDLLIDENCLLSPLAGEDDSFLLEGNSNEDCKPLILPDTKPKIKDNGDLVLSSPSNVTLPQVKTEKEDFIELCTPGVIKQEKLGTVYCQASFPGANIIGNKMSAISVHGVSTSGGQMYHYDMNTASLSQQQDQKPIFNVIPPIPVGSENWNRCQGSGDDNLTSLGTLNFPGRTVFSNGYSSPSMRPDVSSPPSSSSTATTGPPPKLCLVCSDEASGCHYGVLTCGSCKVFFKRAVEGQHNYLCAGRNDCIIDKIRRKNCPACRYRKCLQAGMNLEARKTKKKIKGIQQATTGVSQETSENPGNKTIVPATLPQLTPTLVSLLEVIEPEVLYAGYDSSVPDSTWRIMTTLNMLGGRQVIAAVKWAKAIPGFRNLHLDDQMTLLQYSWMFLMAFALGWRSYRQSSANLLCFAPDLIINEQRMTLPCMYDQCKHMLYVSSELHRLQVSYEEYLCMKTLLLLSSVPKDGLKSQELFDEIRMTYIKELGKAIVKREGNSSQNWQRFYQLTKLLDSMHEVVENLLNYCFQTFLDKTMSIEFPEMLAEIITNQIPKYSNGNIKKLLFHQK
Pyruvate kinase (Leishmania mexicana), sequence (Q27686 2-499 E452W): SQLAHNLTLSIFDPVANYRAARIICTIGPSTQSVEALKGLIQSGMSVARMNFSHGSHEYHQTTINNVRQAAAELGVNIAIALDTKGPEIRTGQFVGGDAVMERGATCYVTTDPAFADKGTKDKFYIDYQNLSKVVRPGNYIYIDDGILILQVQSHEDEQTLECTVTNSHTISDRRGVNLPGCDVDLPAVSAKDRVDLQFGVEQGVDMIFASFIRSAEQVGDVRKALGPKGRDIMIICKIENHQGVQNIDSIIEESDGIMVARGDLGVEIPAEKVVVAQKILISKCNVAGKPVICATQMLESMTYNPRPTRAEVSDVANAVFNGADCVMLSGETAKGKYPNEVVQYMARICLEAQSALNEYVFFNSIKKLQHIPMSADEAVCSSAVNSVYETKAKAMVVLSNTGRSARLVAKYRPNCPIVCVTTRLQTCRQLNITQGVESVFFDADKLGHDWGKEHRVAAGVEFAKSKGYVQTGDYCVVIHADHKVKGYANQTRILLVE
Cytochrome P450 2C19 (Homo sapiens), sequence (P33261 whole entry, looked up): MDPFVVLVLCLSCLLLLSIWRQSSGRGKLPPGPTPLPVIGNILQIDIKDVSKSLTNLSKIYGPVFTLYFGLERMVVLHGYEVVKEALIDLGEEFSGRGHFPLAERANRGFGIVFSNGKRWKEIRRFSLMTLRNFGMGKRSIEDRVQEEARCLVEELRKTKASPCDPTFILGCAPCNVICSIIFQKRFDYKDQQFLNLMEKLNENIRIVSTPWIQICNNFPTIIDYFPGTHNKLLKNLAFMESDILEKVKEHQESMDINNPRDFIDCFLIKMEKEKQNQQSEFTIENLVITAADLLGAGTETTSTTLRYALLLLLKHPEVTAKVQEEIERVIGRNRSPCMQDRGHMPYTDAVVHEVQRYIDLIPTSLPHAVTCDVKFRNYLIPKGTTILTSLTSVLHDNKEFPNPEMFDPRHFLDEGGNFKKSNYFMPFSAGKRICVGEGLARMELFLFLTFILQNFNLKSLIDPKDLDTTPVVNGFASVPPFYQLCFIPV
Cytochrome P450 2D6 (Homo sapiens), sequence (P10635 whole entry, looked up): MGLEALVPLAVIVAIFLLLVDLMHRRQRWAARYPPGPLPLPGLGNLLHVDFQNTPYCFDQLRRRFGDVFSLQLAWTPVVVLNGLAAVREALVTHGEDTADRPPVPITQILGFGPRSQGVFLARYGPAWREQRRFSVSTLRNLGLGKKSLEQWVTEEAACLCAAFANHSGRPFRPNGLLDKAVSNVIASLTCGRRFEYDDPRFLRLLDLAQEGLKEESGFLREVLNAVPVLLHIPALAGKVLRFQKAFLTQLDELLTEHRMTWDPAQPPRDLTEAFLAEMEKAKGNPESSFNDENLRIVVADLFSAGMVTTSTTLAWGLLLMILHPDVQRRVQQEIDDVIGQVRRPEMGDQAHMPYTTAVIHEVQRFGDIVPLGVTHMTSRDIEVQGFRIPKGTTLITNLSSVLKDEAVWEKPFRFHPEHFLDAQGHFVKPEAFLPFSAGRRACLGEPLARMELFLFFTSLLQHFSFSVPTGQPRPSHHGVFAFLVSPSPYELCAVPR

As to `CCCCOc1cc(C[C@@H]2CNC(=O)N2)ccc1OC`, the activity change, negative = inhibition in assay [1] was -11.4%; in assay [3], -19.1%. The Potency in assay [2] is 12.6 µM (active) and 10 µM (active); in assay [5], more than 46 µM; in assay [6], more than 46 µM. In addition, the activity, negative = inhibition in assay [4] was 24.5%. Also, the Potency result in assay [7], in assay [8], in assay [9], in assay [10], in [11] and in assay [14] was “inactive” in each case. Besides, the Potency entry in assay [15] is “inactive”. In addition, the compound was classed as inactive in assay [12] and in assay [13].
Take `Cc1cccc([C@@H]2CN(C)CCc3c2cc(O)c(O)c3Cl)c1`: the Potency entry in assay [2], in assay [16], in assay [17], in [11], in assay [18] and in assay [14] was “inactive” in each case. Moreover, the Potency result in assay [15] was “inactive”. For the same compound, in assay [3], the activity change, negative = inhibition is -15%. Also, in assay [4], the activity, negative = inhibition was 11.4%. Further, the Potency in [5] and in [6] was more than 46 µM throughout. The result in assay [12] and in assay [13] was inactive.
Take `COC(=O)/C=C\c1cc(O)ccc1O`: the Potency was 3.98 µM (active) in assay [2], more than 46 µM in [5], more than 46 µM in [6] and 18.8 µM (active) in assay [18]. For the same compound, the Potency entry in assay [7], in assay [16], in assay [19], in assay [14] and in [15] was “inactive” each time.
For `C[C@@H](CCCCC(=O)Nc1ccc(C(F)(F)F)cc1)NCCc1cnc[nH]1`, the Potency entry in assay [2], in assay [7], in [16], in [8], in assay [19] and in [18] was “inactive” throughout. Moreover, the Potency result in assay [14] and in assay [15] was “inactive” in each case. Further, the Potency in assay [5] is more than 46 µM; in assay [6], more than 46 µM; in assay [17] it was 5.01 µM (active); in assay [9], 5.01 µM (active).
Take `O=C(O)[C@H]1CN(CCCP(=O)(O)O)CCN1`: the activity change, negative = inhibition was 1.7% in assay [1] and 8.84% in [3]. Also, the Potency result in assay [2], in assay [7], in assay [16], in [17], in [9] and in assay [10] was “inactive” in each case. Also, the Potency result in assay [11], in [19], in assay [18], in assay [14] and in [15] was “inactive” each time. Besides, the activity, negative = inhibition in assay [4] was 7.55%. For the same compound, the Potency in assay [5] and in assay [6] was more than 46 µM each time. Also, the outcome in assay [12] and in [13] was inactive.
Take `Cc1cccc(/C=C\c2ccccc2)n1`: the activity change, negative = inhibition in assay [1] was -0.643%; in [3], -3.22%. The Potency is more than 46 µM in [5]; more than 46 µM in [6]; 0.794 µM (active) in assay [9]; 0.501 µM (active) in [10]; 15.8 µM (active) in assay [11]. Also, the Potency entry in [7], in [16], in assay [8], in [18], in [14] and in assay [15] was “inactive” in each case. The compound was called inactive in assay [12] and in assay [13].
